# Assay outcomes from PubChem.
# The entries come from a sample that favours hits as a whole.
# PI5P4K alpha inh: blocks human PI5P4K alpha kinase activity; PI5P4Kalpha enzyme, ADP-Glo luminescence, 60 min; hits give low values; P48426; max response, %; 330,000 tested, 1.2% active; active = max response of -50% or lower; inconclusive = between -30% and -50%; inactive = -30% or higher; also: value at the top dose of about 77 µM
#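 Compounds were pin-transferred onto PI5P4Kalpha and substrate in HEPES pH 7.4 buffer with EGTA, CHAPS and 5% DMSO. ATP (5 microM final) started the reaction, which ran 60 minutes at room temperature before ADP-Glo detection.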
# Tb PGK inh: T. brucei PGK inhibition | P07378 | PGK/GAPDH coupled, Kinase-Glo luminescence, 60 min | Potency, µM (titrated, usually from 57.5 µM), hits mostly inhibitors | 380,000 tested, 0.043% active | AID 602233; also: nearly all actives have a fitted effect of over 60% in size
# Target sequence (P07378 whole entry, looked up): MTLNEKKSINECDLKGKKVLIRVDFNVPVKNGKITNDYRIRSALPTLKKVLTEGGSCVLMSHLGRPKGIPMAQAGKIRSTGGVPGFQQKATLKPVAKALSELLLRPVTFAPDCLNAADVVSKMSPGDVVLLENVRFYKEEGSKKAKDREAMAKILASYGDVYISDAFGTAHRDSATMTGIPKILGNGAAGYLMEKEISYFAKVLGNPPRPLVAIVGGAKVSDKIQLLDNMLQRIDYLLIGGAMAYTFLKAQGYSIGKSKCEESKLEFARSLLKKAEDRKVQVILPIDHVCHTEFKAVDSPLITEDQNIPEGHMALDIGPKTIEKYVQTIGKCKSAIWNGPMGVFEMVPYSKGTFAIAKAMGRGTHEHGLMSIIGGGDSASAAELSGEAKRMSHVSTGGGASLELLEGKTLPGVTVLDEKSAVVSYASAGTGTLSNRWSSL
#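 Recombinant glycosomal PGK reaction used 1,3-bisphosphoglycerate generated in-well by GAPDH (100nM final) in 100mM TEA pH 7.6, 5mM MgCl2, 0.01% Tween-20. After 60 minutes at room temperature, ATP was read by Kinase-Glo Plus luminescence end-point.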
# PI4K2A inh: inhibitors of human PI4K2A. Q9BTU6. 420,000 tested, 0.13% active. activity change, negative = inhibition, % at 76.9 µM. purified PI4K2A, ADP-Glo luminescence, 1 h; hits give low values; in the data active = activity change below about -50%; inconclusive = mostly about -30% to -49%
#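 In this quantitative HTS, ADP production by PI4K2A was quantified luminescently after 1 h at ambient temperature; 100 microM adenosine served as plate-quality control.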
# Tb PFK inh-1: inhibitors of T. brucei phosphofructokinase | O15648 | 330,000 tested, 0.17% active | Potency, µM (top dose mostly 57.5 µM), hits mostly inhibitors | T. brucei PFK, ADP-Glo luminescence; also: nearly all actives have a fitted effect of over 60% in size
#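 1.25 nM PFK with 0.5 mM F6P and 0.1 mM ATP in 0.1 M TEA pH 8.0, 5 mM MgCl2, incubated 45 min at room temperature; ADP measured by ADP-Glo luminescence; compounds titrated up to 57 uM.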
# Pin1 inhibitor: human Pin1 inhibition. 390,000 tested, 0.009% active. Pin1 FP peptide displacement, HiFluor488, 10 min. Q13526. Potency, µM (series often up to 115 µM), usual class: inhibitors. AID 504891; active = well fitted inhibition curve with a large enough effect in the polarisation, with a control signal flat, not every such curve was filed as active; inconclusive = small, poorly fitted or top-dose-only effect, or effect the other way, or a change in a side signal; inactive = no such curve, though single readings can be large or run the other way; the % refers to the polarisation
# Target sequence (Q13526 whole entry, looked up): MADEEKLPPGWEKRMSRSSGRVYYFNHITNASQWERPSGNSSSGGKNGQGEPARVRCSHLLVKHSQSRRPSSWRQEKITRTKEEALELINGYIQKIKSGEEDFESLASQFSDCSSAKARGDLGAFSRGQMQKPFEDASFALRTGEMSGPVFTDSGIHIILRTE
# TbPFK ATP: orthogonal confirmation of T. brucei phosphofructokinase inhibitors. Tb PFK enzyme, ATP depletion, Kinase-Glo Plus luminescence. Potency, µM (top dose mostly 57.5 µM). shares compounds with Tb PFK inh-1. AID 504636. 1,100 tested, 47% active; calls by dose curve; also: nearly all actives have a fitted effect of over 60% in size
# Tb PFK inh-2: T. brucei PFK enzyme inhibition, hit validation; shares compounds with Tb PFK inh-1; purified T. brucei PFK, ADP-Glo luminescence, 45 min; Potency, µM (top dose mostly 57.5 µM), most hits filed as inhibitors; 1,100 tested, 41% active; AID 504637; also: nearly all actives have a fitted effect of over 60% in size
# A number is an active result; i = inactive; ? = inconclusive; nt = not tested or not shown. Unless noted, calls follow the shape of the dose curve; as a rule, active = well fitted curve in the direction sought with a large enough effect; inconclusive = small, poorly fitted or top-dose-only effect, or another doubt; inactive = no such curve, though single readings can be large; an effect the other way counts as inactive or inconclusive.
SMILES,PI5P4K alpha inh,Tb PGK inh,PI4K2A inh,Tb PFK inh-1,Pin1 inhibitor,TbPFK ATP,Tb PFK inh-2
Cc1nn(Cc2ccc(Cl)c(Cl)c2)c(C)c1NC(=O)c1cc(CC(C)C)on1,i,i,i,30µM,i,11µM,12µM
CC(NC(=O)CCl)c1ccc(Cl)c(Cl)c1 (configuration not stated),i,i,i,19µM,i,21µM,24µM
O=C(Nc1ccc(S(=O)(=O)NC2=NCCCCC2)cc1)c1ccc(Cl)c([N+](=O)[O-])c1,i,i,i,?,i,13.5µM,?
Cn1c(O)c(C=NCCN2CCNCC2)c(=O)[nH]c1=O,i,i,i,i,i,nt,nt
CC(C(=O)c1ccccc1)N1C(=O)c2ccccc2C1=O (configuration not stated),i,i,i,i,i,nt,nt
NS(=O)(=O)c1ccc(NC(=O)COc2ccc(Cl)cc2)cc1,i,nt,i,1.9µM,i,1.1µM,?
COCCn1c(C)cc(C(=O)COC(=O)c2cc3c(s2)CCC3)c1C,?,i,i,?,nt,?,i
COc1ccc(CC2c3cc(OC)c(OC)cc3CCN2C)cc1O (configuration not stated),i,i,i,i,i,nt,nt
COc1ccc(CC[n+]2cc(/N=C(\C)[O-])on2)cc1OC,nt,nt,i,i,i,nt,nt
O=C1CC(c2cccnc2)=NN1c1ccc(Cl)cc1Cl,i,i,i,?,i,i,i
CCOc1ccc(C(C)=O)cc1N1C(=O)C2C3C=CC(O3)C2C1=O (configuration not stated),nt,i,i,?,i,i,?
CCC(=NCCc1ccccc1)c1c(O)[nH]c(=O)[nH]c1=O,i,i,i,i,i,nt,nt
O=C(O)CCC(=O)Nc1ccc(SSc2ccc(NC(=O)CCC(=O)O)cc2)cc1,i,i,i,?,i,8.5µM,17µM
O=[N+]([O-])c1ccc(CNc2ccc(F)cc2)s1,i,i,i,17µM,i,7.6µM,9.5µM
C=CCNc1nc(C(=O)OCC(=O)c2ccccc2)cs1,i,i,i,8.5µM,i,i,i
CCN(CC)C(=S)Nc1ccc(Cl)c(Cl)c1,i,i,i,?,i,i,i
O=[N+]([O-])c1c2ccccc2cc2ccccc12,i,i,i,i,i,nt,nt
S=C(c1ccc(Cl)cc1)N1CCOCC1,nt,i,i,i,i,nt,nt
O=C(NN=Cc1ccc(N(CCCl)CCCl)cc1)c1cc(=O)[nH]c(=O)[nH]1,i,i,i,nt,?,nt,nt
COc1cc(C2/C(=C(/O)c3ccc(F)cc3)C(=O)C(=O)N2CCCC(=O)O)ccc1O (configuration not stated),nt,i,i,?,i,12µM,21.3µM
O=[N+]([O-])c1cn(Cc2ccc(Cl)cc2)cn1,i,i,i,?,i,?,?
CC(C)N(C(=O)CSc1nnc(CNc2ccc(F)cc2)o1)C(C)C,i,i,i,17µM,?,?,?
O=C(COC(=O)c1ccccc1Oc1ccccc1)NCc1ccco1,?,?,i,27µM,i,17µM,?
CCOc1ccc(-c2cc(C)[n+](CCc3ccc(OC)c(OC)c3)c(-c3ccc(OCC)cc3)c2)cc1,i,i,i,i,i,nt,nt
O=C(Cc1ccc([N+](=O)[O-])cc1)N1CCN(Cc2ccc3c(c2)OCO3)CC1,i,i,i,i,i,nt,nt
SMILES,PI5P4K alpha inh,Tb PGK inh,PI4K2A inh,Tb PFK inh-1,Pin1 inhibitor,TbPFK ATP,Tb PFK inh-2
CC(C)OCCCNC(=S)Nc1ccc(S(N)(=O)=O)cc1,i,i,i,27µM,i,6.7µM,13µM
COC(=O)C1=C(c2ccc(OC)c(OC)c2)C[C@@H]2CC[C@H]1N2C(=O)NCc1ccco1,i,i,i,i,?,nt,nt
CCOc1ccc2nc(NC(=O)c3cccn(Cc4ccccc4C)c3=O)sc2c1,nt,i,i,nt,i,nt,nt
NS(=O)(=O)c1ccc(NC(=O)CSc2ccccc2)cc1,i,i,i,15µM,i,24µM,30µM
O=[N+]([O-])c1ccc(CNc2ccc(Cl)cc2)s1,i,i,i,27µM,i,12µM,27µM
CCOP(=O)(Cc1cc(C(=O)CC)c(C)o1)OCC,i,i,i,i,i,nt,nt
NNC(=O)CNc1cccc(Br)c1,i,i,i,15µM,i,21µM,?
Cc1c(C(=O)OCc2ccccc2)[nH]c2c1C(=O)CC(c1ccco1)C2 (configuration not stated),-51,?,i,?,i,?,?
CCOc1cc(/C=C\[N+](=O)[O-])ccc1OCC(=O)N1CCOCC1,i,i,i,?,i,i,?
ClCCN(CCCl)c1ccc(C=NNc2ncccn2)cc1,i,i,i,nt,i,nt,nt
COC(=O)C1=C(c2ccccc2OCc2ccccc2)C[C@@H]2CC[C@H]1N2C(=O)NCCOc1ccccc1,i,i,i,i,i,nt,nt
Cc1c(N2C(=O)/C(=C\c3ccccc3O)SC2=S)c(=O)n(-c2ccccc2)n1C,?,i,i,21µM,i,?,i
Cc1ccc(S(=O)(=O)NP(=O)(Oc2ccccc2)Oc2ccccc2)cc1,nt,nt,i,i,i,nt,nt
COc1ccccc1Cn1c(SCC(=O)C(C)(C)C)nc2cc(C(=O)N3CCC4(CC3)OCCO4)ccc2c1=O,nt,nt,nt,i,nt,nt,nt
Cc1ccc(NC2c3ncccc3C(=O)N2Cc2cccs2)cc1C (configuration not stated),i,i,i,?,i,i,i
COc1ccc2nc(NC(=O)c3ccccc3O)sc2c1,i,i,i,?,i,i,?
Cc1[nH]c2ccccc2c1C(=O)CN1C(=O)C(=O)N(Cc2ccco2)C1=O,?,i,i,?,i,i,?
CN1CCN(C(=S)c2ccc(N(C)C)cc2)CC1,nt,i,i,?,i,12µM,27µM
CC1(C)CC(=O)C(C=NCCN2CCN(C(=O)Cc3ccccc3)CC2)=C(O)C1,nt,i,i,i,i,nt,nt
CCO/N=C(\CC)C1=C(O)CC(c2c(C)cc(C)cc2C)CC1=O (configuration not stated),nt,nt,i,nt,nt,nt,nt
CN1CCN(c2ccc([N+](=O)[O-])cc2Cl)CC1,i,i,i,i,i,nt,nt
Cc1nn(C(C)(C)C)c(C)c1/C=N/OC(=O)Nc1ccc(Cl)cc1,i,i,i,i,?,nt,nt
Cc1nn(Cc2ccccc2)c(C)c1C(=O)OCC(=O)Nc1cccc(S(N)(=O)=O)c1,i,i,i,i,i,nt,nt
O=C(O)C1=CC2c3ccccc3C1c1ccccc12,i,i,i,i,i,nt,nt
Cc1cccc(N2C(=O)NC(=O)/C(=C/c3ccc(N4CCOCC4)cc3)C2=O)c1,i,i,i,i,i,nt,nt
O=C(O)CCN1C(=O)c2ccc(NC(=O)Cc3ccc(Cl)cc3)cc2C1=O,i,i,i,19µM,i,?,26.9µM
